CHOP inhibitor = inhibitors of CHOP induction in ER stress response; inhibition, % at 10 µM; 3.8% of 220,000 active; CHO-K1 CHOP-promoter luciferase, tunicamycin-induced, 15-18 h;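 active = compounds that reduced the stress-induced luciferase reporter signal by more than about 70% of percent inhibition, limit read from the data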;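 note: 0% = tunicamycin plus vehicle and 100% = wells without tunicamycin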
WT yeast gro inh = growth inhibition of WT yeast, mitochondrial fusion screen | mitochondrial fusion phenotypic screen, WT strain | inhibition, % at 10 µM | 2.1% of 190,000 active | AID 1362; in the data active = inhibition above about 58%; tested in S. cerevisiae
Lmaj promast = reduces viability of Leishmania major promastigotes. resazurin fluorescence viability. inhibition, % at 10 µM. 9% of 200,000 active. AID 1063; in the data active = inhibition above about 50%;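 note: promastigotes grown with compound for 44 hours at 28 °C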
Arbovirus anti = antivirals against arbovirus infection; 0.37% of 200,000 active; inhibition, % at 10 µM; arbovirus infection cell-based antiviral screen; in the data active = inhibition above about 30%
CHOP inh conf = confirmation of CHOP induction inhibitors; CHO-CHOP promoter luciferase reporter, tunicamycin-induced, luminescence; 45% of 2,100 active; inhibition, % at 10 µM; shares compounds with CHOP inhibitor;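 active = mean of three repeat readings of reporter signal inhibition above a set limit, cut at about 70% in these data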;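 note: 0% = tunicamycin plus vehicle and 100% = wells lacking tunicamycin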
* hit, by the source's call; / = no result shown. Hits are enriched below; roughly 12% of the tested compounds scored in any of these assays.

SMILES	CHOP inhibitor	WT yeast gro inh	Lmaj promast	Arbovirus anti	CHOP inh conf
CCOC(=O)c1c(-c2ccc(C)cc2)csc1NC1=NS(=O)(=O)c2ccccc21	101*	-8	8	-3	-20
N#C/C(=C\c1ccc([N+](=O)[O-])o1)c1nc2ccccc2[nH]1	106*	95	100*	-37	127*
O=C(NCc1nc(-c2ccc(C(F)(F)F)cc2)no1)Nc1ccc(OC(F)(F)F)cc1	100*	/	/	/	106*
O=C(Cn1c(COc2ccccc2)nc2ccccc21)Nc1cc(Cl)cc(Cl)c1	109*	7	-5	-9	32
O=C(/C=C/Nc1ccc(S(=O)(=O)Nc2ncccn2)cc1)c1ccc(Cl)c(Cl)c1	102*	4	-4	5	5
O=c1c(Cl)c(Cl)cnn1Cc1ccccc1Cl	111*	11	76*	-41	26
O=C1NN(c2ccccc2)C(=O)/C1=C/c1ccc(Sc2ccc(Cl)cc2)o1	98*	/	/	/	78*
N#Cc1c(NCCN)nc(-c2ccco2)c2c1CCCC2	105*	22	100*	-32	30
CC(C)c1ccc(S(=O)(=O)N2CCCCC2)cc1	4	5	18	0	/
CCOC(=O)Cc1nnc2c(Nc3ccc(Cl)cc3)nc3nonc3n12	105*	77	1	-10	61
CCOc1cc(NC(=O)CCl)c(OCC)cc1NC(=O)CCl	98*	/	/	/	79*
CCOP(=O)(OCC)C(NC(=O)c1cccs1)C(F)(F)F (centres undefined)	-5	18	-4	19	/
CN1C(=O)C(CCC(=O)O)NC1=S (centres undefined)	2	/	/	/	/
CC(C)(C)C(=O)NC(=S)NNC(=O)C(c1ccccc1)c1ccccc1	106*	-41	4	-29	121*
Cc1cc(=O)oc2cc(OCC(=O)OCC(=O)N(C)C3CCS(=O)(=O)C3)ccc12 (centres undefined)	0	/	/	/	/
Nc1ncnc(Sc2ncccn2)c1[N+](=O)[O-]	104*	29	59*	-7	45
FC(F)(F)c1cccc(NC(=S)NC(c2ccccc2)c2ccccc2)c1	103*	11	8	1	75*
C=CCn1c(SCC(=O)Nc2ccc3c(c2)OCO3)nnc1-c1ccccc1OC	-17	-11	-3	-21	/
CCOC(=O)/C(=N\Nc1cc(C(F)(F)F)ccc1Cl)N(CC)CC	8	30	-7	-11	/
O=[N+]([O-])c1sccc1CS(=O)(=O)c1ccccc1	5	/	/	/	/
Cc1ccc(OCC(=O)NCc2cccs2)cc1	17	9	-6	-6	/
COc1ccccc1CNC(=O)c1cn(C)c2ccc(S(=O)(=O)N3CCCC3)cc2c1=O	106*	1	10	-2	52
CC(Oc1cccc(Cl)c1)C(=O)NCCCCc1ccccc1 (centres undefined)	27	35	48	-1	/
Cc1cc(/C=N/n2cnnc2)c(C)n1-c1ccc(OCc2ccccc2F)cc1	111*	50	77*	-8	103*
CCCCn1c(NS(=O)(=O)c2ccc(C)cc2)c(S(=O)(=O)c2ccccc2)c2nc3ccccc3nc21	104*	-9	-4	-9	89*
SMILES	CHOP inhibitor	WT yeast gro inh	Lmaj promast	Arbovirus anti	CHOP inh conf
COc1ccc(N=c2oc3ccc(OC)cc3cc2-c2nc3ccccc3[nH]2)cc1	102*	7	22	-16	107*
CCCN1Cc2cccc(C(=O)NC(CC(=O)OCC)c3ccc(OC(C)C)cc3)c2C1=O (centres undefined)	-39	38	14	-4	/
COc1ccc(C(=O)NNC(=O)CSc2nnc(-c3ccc(O)cc3)n2C)cc1	9	-5	0	1	/
Cc1cc(C)cc(Cn2ncc(Cl)c(Cl)c2=O)c1	106*	23	19	-43	-31
Cc1cccc2sc(NNC(=O)c3ccc4c(c3)OCCO4)nc12	-3	-15	-3	-5	/
O=c1c(Cl)c(Cl)cnn1Cc1nnc(-c2ccc(Cl)cc2)o1	107*	49	100*	-34	38
O=C(COc1ccc(Cl)cc1Cl)N/N=C/c1ccc(OC2OC(CO)C(O)C(O)C2O)cc1 (centres undefined)	28	/	/	/	/
FC(F)(F)c1cnc(/C=C/Nc2ccccc2Cl)c(Cl)c1	28	24	-3	-7	/
CCOC(=O)c1ccc(NC(=O)c2cccc(S(=O)(=O)N3CCOCC3)c2)cc1	42	11	11	5	/
O=C(COc1ccc(Cl)cc1Cl)Nc1ccccn1	100*	66*	4	-11	92*
CCOc1ccc(CCNC(=O)c2ccc3nc(N4CCOCC4)sc3c2)cc1OCC	24	/	/	/	/
CCOC(=O)C1CNc2cc(S(=O)(=O)CC)ccc2O1 (centres undefined)	13	7	-7	13	/
Cc1ccc(-c2cc(-c3ccc4c(c3)OCO4)c(C#N)c(N)n2)o1	0	39	1	0	/
CCOCCCNC(=O)NC(=O)CN1CCN(S(=O)(=O)c2ccc3c(c2)OCCO3)CC1	-1	-22	-2	12	/
Cc1ccccc1OCC(=O)N=Nc1c(O)n(C)c2ccccc12	-10	/	/	/	/

Source: PubChem (several laboratories)
